Data published in paper PMC4336329 (PLoS ONE, 2015).
The campaign covered roughly 310,000 compounds. About 14,000 (4.5%) showed an effect of 50% or more. Effects have a minus sign here. The list comes from a sample in which strong results are over-represented; it also holds similar structures and randomly drawn compounds.

molecular target: human ether-à-go-go-related gene (hERG) potassium channel (human, UniProt Q12809); test: primary screen, population patch clamp on CHO cells stably expressing hERG; higher = less effect of the substance
Sequence (Q12809 whole entry, looked up): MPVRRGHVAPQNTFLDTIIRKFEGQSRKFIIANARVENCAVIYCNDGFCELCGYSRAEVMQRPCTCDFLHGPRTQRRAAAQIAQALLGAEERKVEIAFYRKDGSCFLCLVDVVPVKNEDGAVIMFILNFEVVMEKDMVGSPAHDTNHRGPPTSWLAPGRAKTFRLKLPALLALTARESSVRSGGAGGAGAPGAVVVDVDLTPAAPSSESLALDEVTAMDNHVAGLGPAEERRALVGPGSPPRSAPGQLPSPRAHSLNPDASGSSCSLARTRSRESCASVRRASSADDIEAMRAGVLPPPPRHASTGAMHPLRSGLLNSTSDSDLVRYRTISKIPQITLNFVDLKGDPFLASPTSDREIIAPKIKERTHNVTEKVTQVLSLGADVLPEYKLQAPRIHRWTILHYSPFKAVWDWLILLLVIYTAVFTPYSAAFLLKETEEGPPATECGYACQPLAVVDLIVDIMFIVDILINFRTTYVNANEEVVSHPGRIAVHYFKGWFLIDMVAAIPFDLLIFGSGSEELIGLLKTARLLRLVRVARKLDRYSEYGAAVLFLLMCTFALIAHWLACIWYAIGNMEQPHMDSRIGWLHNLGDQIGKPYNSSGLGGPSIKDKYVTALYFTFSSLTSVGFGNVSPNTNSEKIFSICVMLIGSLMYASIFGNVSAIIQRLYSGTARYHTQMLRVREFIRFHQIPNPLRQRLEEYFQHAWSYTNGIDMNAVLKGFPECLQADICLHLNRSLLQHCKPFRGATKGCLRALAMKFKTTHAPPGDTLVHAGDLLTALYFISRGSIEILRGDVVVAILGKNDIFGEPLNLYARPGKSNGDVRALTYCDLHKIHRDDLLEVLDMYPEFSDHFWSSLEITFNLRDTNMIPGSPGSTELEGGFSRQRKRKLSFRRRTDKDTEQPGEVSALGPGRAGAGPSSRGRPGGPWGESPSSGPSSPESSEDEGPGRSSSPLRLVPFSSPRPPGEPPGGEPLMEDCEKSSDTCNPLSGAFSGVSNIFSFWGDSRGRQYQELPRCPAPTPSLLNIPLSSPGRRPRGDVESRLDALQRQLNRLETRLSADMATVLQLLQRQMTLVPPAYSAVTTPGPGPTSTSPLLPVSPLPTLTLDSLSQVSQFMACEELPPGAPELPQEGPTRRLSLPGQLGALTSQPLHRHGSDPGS
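Note: peak tail current of the secondary pulse compared with the same well before compound.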

SMILES | hERG current change (%, negative = inhibition) at 10uM [%]
O=C(NCc1ccccc1Cl)c1ccc2ccccc2n1 | -1.85
COc1cc(OC)c(C(=O)Nc2ccncc2)cc1OC | 7.83
O=C(c1ccco1)N1CCN(CC(O)COc2ccc3oc4ccccc4c3c2)CC1 (stereo not drawn) | -66.4
Cc1sc2nc(-c3ccc(Br)cc3)oc(=O)c2c1C | 13.3
Cc1ccccc1C(OCC(O)CN1CCN(CCO)CC1)c1ccccc1.O=C(O)C(=O)O (stereo not drawn) | -12.1
COc1ccc(CN(CCN(C)C)Cc2ccccc2)c(OC)c1.O=C(O)C(=O)O | -46.1
O=C(CCc1nnc(CCCCc2ccccc2)o1)NCCCc1cccnc1 | -14.8
CC(=O)N1CCN(c2ccccc2NC(=O)COc2cc(C)cc(C)c2)CC1 | -52.4
COCCNC(=O)CSc1nc2ccccc2c(=O)n1CC1CCCO1 (stereo not drawn) | -11.9
COC(=O)c1ccc(CN2CCN(CC(C)C)C(CCO)C2)cc1 (stereo not drawn) | -3.11
COc1ccc(CCNC(=O)c2c(C)nc3ccccn23)cc1 | -4.75
COc1ccc(/C=C/C(=O)OCC(=O)Nc2cc(S(=O)(=O)N(C)C)ccc2Cl)cc1 | 28.4
COc1cccc2c1OCC(CN1CCN(Cc3ccccc3)C(CCO)C1)=C2 (stereo not drawn) | -47.6
COc1ccc(OC)c(S(=O)(=O)NCCc2csc(-c3cccnc3)n2)c1 | 4.92
CC(C)(C)c1csc(NC(=O)c2ccncc2)n1 | -33.7
O=[N+]([O-])c1ccc(Cc2ccccn2)c([N+](=O)[O-])c1 | -50.2
CCCCOc1ccc(/C=N/NC(=S)Nc2cccc(C)c2C)cc1 | -15.8
Cc1nc2c(C)cccc2cc1C(=O)N/N=C/c1ccc(N(C)C)cc1 | -9.49
O=C(NNc1cccc(Cl)n1)C(F)(F)F | 17.2
COC(=O)C1=C(c2ccccc2)C[C@@H]2CC[C@H]1N2C(=O)N1CCCCC1 | -4.4
CCOC(=O)c1c(NC(=O)C2CCCCC2)sc2c1CCN(C(C)C)C2.Cl | -81.6

SMILES | hERG current change (%, negative = inhibition) at 10uM [%]
O=c1c2ccccc2nc(-c2ccco2)n1/N=C/c1ccco1 | 13.1
CCOc1ccc(NC(=O)COc2ccc(C(=O)N3CCC(C(N)=O)CC3)cc2OC)cc1 | 9.91
COc1ccccc1NC(=O)CSC1=NCCN1.Cl | 36.3
O=S(=O)(Nc1c(F)cccc1F)c1ccc2c(c1)OCCO2 | 9.82
Cc1ccc2c(c1)c1c(n2CC(O)CNC(CO)(CO)CO)CCCC1 (stereo not drawn) | 0.531
Cl.c1ccc(CNc2ncnc3ccccc23)cc1 | 4.3
CCOC(=O)c1cc2c(=O)n3ccccc3nc2n(C(C)C)c1=NC(=O)c1c(-c2ccccc2Cl)noc1C | 24.3
CCOc1ccc(C(=O)Nc2ccccc2N2CCOCC2)cc1 | -5.52
O=C(Nc1c2c(nn1-c1ccc(F)cc1)CS(=O)C2)C12CC3CC(CC(C3)C1)C2 (stereo not drawn) | 16.7
COc1ccccc1CNC(=O)COC(=O)c1cc(=O)[nH]c2ccccc12 | 1.03
Cn1cc(CN2CCC(n3nccc3NC(=O)CCCc3ccccc3)CC2)cn1 | 5.95
O=C(C1CCCN(S(=O)(=O)c2ccc([N+](=O)[O-])cc2)C1)N1CCCCC1 (stereo not drawn) | -62
CN(C(=O)Cc1c(C(=O)O)n(C)c2ccccc12)c1ccc(F)cc1 | 19.8
CC(C)CC1C(C#N)=C(N)SC(N)=C1C#N | 15.9
CC1=C/C(=N\NC(=O)c2ccccc2)CC1 | -53.1
C=CCOC(=O)C1=C[C@@H](c2ccc(Br)cc2)[C@H](CCCO)[C@@H](OCC)O1 | -22.6
CCOc1ccccc1NC(=O)NC1(C(=O)NCC2CCCO2)CCCCC1 (stereo not drawn) | 15
O=C(CN1CCN(c2ccccn2)CC1)Nc1ccccc1Br | -31.6
CN(C(=O)COC(=O)c1cc(-c2ccccc2Cl)nc2ccccc12)C1CCS(=O)(=O)C1 (stereo not drawn) | -30.9
Cc1cc(C(F)F)n2ncc(C(=O)NCCc3ccccc3Cl)c2n1 | -56.7
S=C(NCc1ccco1)N1CCN(C/C=C/c2ccccc2)CC1 | -56.2

SMILES | hERG current change (%, negative = inhibition) at 10uM [%]
O=C(CCn1nc(-c2ccccc2)ccc1=O)NCCCN1CCCCCC1 | -73
O=C(COC(=O)COc1cccc(C(F)(F)F)c1)NC(=O)NC1CCCCC1 | -1.9
CC(=O)Oc1ccc(C(=O)Nc2cccc(-c3nnc(-c4ccco4)o3)c2)cc1 | 0.775
O=C(CCc1ccccn1)NC1CCCc2c1cnn2-c1ccc(F)cc1F (stereo not drawn) | 3.18
CCOCCCNC(=S)N1CCCN(c2nc3cc(C)cc(C)c3cc2C#N)CC1 | -55.6
COc1cccc(NC(=O)Nc2c(C)n(C)n(-c3ccccc3)c2=O)c1 | 3.91
COc1ccc(C(=O)Nc2ccccc2N2CCN(C(=O)C(C)C)CC2)cc1Cl | -30.9
Cc1nn(-c2ccccc2)c(N)c1-c1ccccc1 | 5.13
COCCCn1c(SCC(=O)OC2CCCCC2)nnc1-c1ccco1 | -56
CCc1ccccc1N(CC(=O)N1CCN(c2ccccc2F)CC1)S(C)(=O)=O | 0.701
CCCCc1c(C)nc2c(OC)cccc2c1SCC(=O)O | 12.3
CN(CCC1CCOCC1)Cc1cn[nH]c1-c1ccc(-c2ccccc2)cc1 | -62.6
CCCN(CCC)CCCNC(=O)c1cn(-c2ccc(OC)cc2)c(=O)c2ccccc12 | -48
CC(=O)Oc1ccc(/C=N/NC(=O)C2CCCN2S(=O)(=O)c2ccc(Cl)cc2)cc1 (stereo not drawn) | -28.1
Cc1cc(=O)oc2cc(Oc3ccc([N+](=O)[O-])cc3C(F)(F)F)ccc12 | -15
CN1CCN(Cc2cccc(Oc3ccccc3)c2)CC1 | -28.2
Cc1c(C)c2ccc(OCC(=O)NC3CCN(Cc4ccccc4)CC3)c(C)c2oc1=O | -42.7
CC(=O)Nc1nc2ccccc2[nH]1 | -0.326
N#CC(C#N)=Cc1cc2ccccc2nc1N1CCCCC1 | 2.22
C=CCn1c(C)nnc1SCC(=O)Nc1nccs1 | 16.6
Cc1noc(/C=C/c2nn(C)cc2Cl)c1[N+](=O)[O-] | 16.6

SMILES | hERG current change (%, negative = inhibition) at 10uM [%]
CC(=O)N1CCCC(C(=O)c2ccc3c4c(cccc24)CC3)C1 (stereo not drawn) | -8.18
O=C(CSc1nnnn1-c1ccc(O)cc1)Nc1ccc(N2CCOCC2)c(Cl)c1 | -1.58
O=C(/C=C/c1ccc2c(c1)OCO2)c1cccnc1 | -27.8
CCOC(=O)c1oc2ccccc2c1NC(=O)CN1CCN(C)CC1 | -58.4
Cc1c(C(=O)Nc2ccc(Cl)cc2)c2ccccn2c1CCc1ccncc1 | -5.68
O=C(Nc1ccccc1N1CCCC1)c1ccc(Cl)c(S(=O)(=O)N2CCOCC2)c1 | -41.4
COc1ccc(OCC(O)Cn2c(Nc3ccccc3)nc3c2c(=O)n(C)c(=O)n3C)cc1 (stereo not drawn) | 2.94
CCOC(=O)C1(CC2CC2)CCN(Cc2cn[nH]c2-c2cccc(F)c2)CC1 | -91.6
c1ccc(CCC2CCCCN2Cc2nc(-c3ccc4c(c3)OCO4)no2)nc1 (stereo not drawn) | -55.7
O=[N+]([O-])c1cccc(OCC(O)CN2CCN(S(=O)(=O)c3cc(Cl)ccc3Cl)CC2)c1 (stereo not drawn) | -31.3
CN1CCN(c2oc(-c3ccccc3F)nc2S(=O)(=O)c2ccc(Cl)cc2)CC1 | -57.6
C=CCN=C1N[C@@H](c2ccccc2)C(C(=O)OC)=C(C)N1CCOC | -13
Cc1ccc(NC(=O)Nc2ccc([N+](=O)[O-])cc2)nc1 | 9.85
COc1cccc(/C=C/C(=O)NNC(=O)c2ccncc2)c1 | -20.5
O=C1C(=O)N(CCc2c[nH]c3ccccc23)C(c2cccnc2)/C1=C(/O)c1ccccc1 (stereo not drawn) | 2.24
CCCS(=O)(=O)N1CCN(Cc2ccc([N+](=O)[O-])cc2)CC1.O=C(O)C(=O)O | -51.9
COCc1ccc([C@@H]2C[C@H]3CN(Cc4cccnc4)C(=O)[C@]34CCCN24)o1 | -3.38
COC(=O)c1cc2c(ccn2-c2ccc(F)cc2)n1CC(=O)N1CCN(C(=O)c2ccco2)CC1 | -66.6
CSCC(=O)NC1CCCc2c1cnn2-c1cc(F)cc(F)c1 (stereo not drawn) | -12.6
CCCCn1c(N)c(N(CCOC)C(=O)CSc2ccccc2C)c(=O)[nH]c1=O | -26.6
COc1cc2c(cc1OC)C(COc1ccc(F)cc1)NCC2 (stereo not drawn) | -26.8
